Laboratory results taken from PubChem BioAssay AID1159580 (chemical genetic matrix, 2015).
The campaign covered roughly 5,500 compounds. About 2,000 (36%) were called active. Another 18% or so got no clear call; they are omitted. Cut-off read from the data, not from the text of the source: active = normalized growth mostly below about 0.91 (no sharp cut-off); inconclusive = no clear call, values can overlap the other calls; inactive = mostly above about 0.92. The list shows a part of the results.

Assay: chemical genetic growth profiling, strain panel (AID 1159580);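 note: tested at 20 µM; growth read once vehicle control cultures reached saturation at 30 °C; 1 = growth at the plate median or of vehicle wells; lower values mean less growth of the strain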
Details: growth OD

Measured: normalized growth

Cc1cc(/C=C/c2ccc3cc(N(C)C)ccc3[n+]2C)c(C)n1-c1ccccc1
inactive: S. cerevisiae deletion strains, locus YJR066W, strain TOR1, hits give low values 0.948 | S. cerevisiae deletion strains, locus YKL068W, hits give low values 1.03 | S. cerevisiae deletion strains, locus YKL085W, strain MDH1 (second series), hits give low values 1.03 | S. cerevisiae deletion strains, locus YKL085W, strain MDH1, hits give low values 1.03 | S. cerevisiae deletion strains, locus YKR001C, strain vps1, hits give low values 0.987 | S. cerevisiae deletion strains, locus YKR026C, strain gcn3, hits give low values 1.01 | S. cerevisiae deletion strains, locus YKR091W, strain srl3, hits give low values 1.02 | S. cerevisiae deletion strains, locus YLL001W, strain dnm1, hits give low values 0.934 | S. cerevisiae deletion strains, locus YLL041C, strain sdh2, hits give low values 1.03 | S. cerevisiae deletion strains, locus YLR039C, strain RIC1, hits give low values 0.703 | S. cerevisiae deletion strains, locus YLR102C, strain apc9, hits give low values 1.01 | S. cerevisiae deletion strains, locus YLR113W, strain HOG1, hits give low values 1.02 | S. cerevisiae deletion strains, locus YLR258W, strain gsy2, hits give low values 0.986 | S. cerevisiae deletion strains, locus YLR262C, strain YPT6, hits give low values 0.776 | S. cerevisiae deletion strains, locus YLR268W, strain sec22, hits give low values 0.919 | S. cerevisiae deletion strains, locus YLR330W, strain CHS5, hits give low values 1 | S. cerevisiae deletion strains, locus YLR357W, strain rsc2, hits give low values 1.09 | S. cerevisiae deletion strains, locus YLR370C, strain arc18, hits give low values 0.986 | S. cerevisiae deletion strains, locus YLR371W, strain rom2, hits give low values 1.02 | S. cerevisiae deletion strains, locus YLR384C, strain iki3, hits give low values 1 | S. cerevisiae deletion strains, locus YML032C, strain rad52, hits give low values 0.947 | S. cerevisiae deletion strains, locus YML120C, strain ndi1, hits give low values 0.93 | S. cerevisiae deletion strains, locus YML124C, strain tub3, hits give low values 1.02 | S. cerevisiae deletion strains, locus YMR078C, strain ctf18, hits give low values 1.02 | S. cerevisiae deletion strains, locus YMR205C, strain PFK2, hits give low values 1.04 | S. cerevisiae deletion strains, locus YMR223W, strain ubp8, hits give low values 0.949 | S. cerevisiae deletion strains, locus YMR231W, strain pep5, hits give low values 1.01 | S. cerevisiae deletion strains, locus YNL183C, strain NPR1, hits give low values 0.962 | S. cerevisiae deletion strains, locus YNL250W, strain rad50, hits give low values 1.02 | S. cerevisiae deletion strains, locus YNL271C, strain bni1, hits give low values 1.02 | S. cerevisiae deletion strains, locus YNL298W, strain CLA4, hits give low values 1.01 | S. cerevisiae deletion strains, locus YNL322C, strain KRE1 (second series), hits give low values 1.01 | S. cerevisiae deletion strains, locus YNR049C, strain mso1, hits give low values 1.01 | S. cerevisiae deletion strains, locus YOL012C, strain htz1 0.461 | S. cerevisiae deletion strains, locus YOL147C, strain pex11, hits give low values 0.999 | S. cerevisiae deletion strains, locus YOR001W, strain rrp6, hits give low values 0.954 | S. cerevisiae deletion strains, locus YOR061W, strain CKA2, hits give low values 0.909 | S. cerevisiae deletion strains, locus YOR069W, strain VPS5, hits give low values 0.995 | S. cerevisiae deletion strains, locus YOR136W, strain idh2, hits give low values 0.997 | S. cerevisiae deletion strains, locus YOR144C, strain elg1, hits give low values 1 | S. cerevisiae deletion strains, locus YOR184W, strain ser1, hits give low values 0.928 | S. cerevisiae deletion strains, locus YOR231W, strain MKK1, hits give low values 1.01 | S. cerevisiae deletion strains, locus YOR290C, strain snf2, hits give low values 0.947 | S. cerevisiae deletion strains, locus YOR316C, strain cot1, hits give low values 1.01 | S. cerevisiae deletion strains, locus YPL078C, strain atp4, hits give low values 0.96 | S. cerevisiae deletion strains, locus YPL240C, strain hsp82, hits give low values 1.01 | S. cerevisiae deletion strains, locus YPL256C, strain CLN2, hits give low values 1.02 | S. cerevisiae deletion strains, locus YPR119W, strain clb2, hits give low values 1.01 | S. cerevisiae deletion strains, locus YPR141C, strain kar3, hits give low values 1.04 | S. cerevisiae deletion strains, locus YPR163C, strain tif3, hits give low values 1.01 | S. cerevisiae deletion strains, locus YPR167C, strain met16, hits give low values 0.989
active: S. cerevisiae deletion strains, locus YKL160W, strain elf1, hits give low values 0.829 | S. cerevisiae deletion strains, locus YKL190W, strain CNB1, hits give low values 0.692 | S. cerevisiae deletion strains, locus YLL026W, hits give low values 0.926 | S. cerevisiae deletion strains, locus YLR027C, strain aat2, hits give low values 0.909 | S. cerevisiae deletion strains, locus YLR058C, strain SHM2, hits give low values 0.887 | S. cerevisiae deletion strains, locus YLR221C, strain rsa3, hits give low values 0.905 | S. cerevisiae deletion strains, locus YLR262C, strain YPT6 (second series), hits give low values 0.717 | S. cerevisiae deletion strains, locus YLR320W, strain mms22, hits give low values 0.797 | S. cerevisiae deletion strains, locus YLR342W, strain FKS1 (second series), hits give low values 0.774 | S. cerevisiae deletion strains, locus YLR342W, strain FKS1, hits give low values 0.832 | S. cerevisiae deletion strains, locus YLR418C, strain cdc73, hits give low values 0.385 | S. cerevisiae deletion strains, locus YML016C, strain PPZ1, hits give low values 0.906 | S. cerevisiae deletion strains, locus YMR058W, strain fet3, hits give low values 0.863 | S. cerevisiae deletion strains, locus YMR125W, strain sto1, hits give low values 0.819 | S. cerevisiae deletion strains, locus YMR129W, hits give low values 0.874 | S. cerevisiae deletion strains, locus YMR307W, strain GAS1, hits give low values 0.583 | S. cerevisiae deletion strains, locus YNL067W, strain RPL9B, hits give low values 0.842 | S. cerevisiae deletion strains, locus YNL071W, strain lat1, hits give low values 0.762 | S. cerevisiae deletion strains, locus YNL128W, strain TEP1, hits give low values 0.202 | S. cerevisiae deletion strains, locus YNL153C, strain GIM3, hits give low values 0.709 | S. cerevisiae deletion strains, locus YNL209W, strain ssb2, hits give low values 0.848 | S. cerevisiae deletion strains, locus YNL233W, strain BNI4, hits give low values 0.749 | S. cerevisiae deletion strains, locus YNL248C, strain rpa49, hits give low values 0.714 | S. cerevisiae deletion strains, locus YNL307C, strain MCK1, hits give low values 0.863 | S. cerevisiae deletion strains, locus YNL322C, strain KRE1, hits give low values 0.686 | S. cerevisiae deletion strains, locus YNR052C, strain pop2, hits give low values 0.731 | S. cerevisiae deletion strains, locus YOL006C, strain TOP1, hits give low values 0.382 | S. cerevisiae deletion strains, locus YOR070C, strain gyp1, hits give low values 0.91 | S. cerevisiae deletion strains, locus YOR080W, strain dia2, hits give low values 0.892 | S. cerevisiae deletion strains, locus YOR083W, strain WHI5, hits give low values 0.804 | S. cerevisiae deletion strains, locus YOR106W, strain vam3, hits give low values 0.754 | S. cerevisiae deletion strains, locus YOR265W, strain rbl2, hits give low values 0.92 | S. cerevisiae deletion strains, locus YOR270C, strain vph1, hits give low values 0.728 | S. cerevisiae deletion strains, locus YPL051W, strain arl3, hits give low values 0.914 | S. cerevisiae deletion strains, locus YPL106C, strain sse1, hits give low values 0.468 | S. cerevisiae deletion strains, strain wtn01, hits give low values 0.775 | S. cerevisiae strains, strain wild type, hits give low values 0.484
